Screening data: PubChem, several laboratories
Hsp90 inh: displaces geldanamycin probe from tumor Hsp90 | P07900 | NCI-N417 lysate Hsp90, Cy3B-geldanamycin FP displacement | inhibition, % at 30 µM | actives 0.35% (n = 64,000) | AID 429;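 active = inhibition above 50%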;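 also: 0% = tracer plus lysate wells and 100% = tracer alone without lysate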
SKBR3 24h inh: SK-BR-3 proliferation inhibitors; SK-BR-3 viability, CellTiter-Glo ATP luminescence, 24 h; stronger effect = lower value; viability, % at 10 µM; actives 0.47% (n = 41,000); AID 847;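 active = viability at or below the median of all test compounds minus 3 SD, in both replicates if run twice, cut at about 45% in these data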;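 also: 100% = median untreated cell wells and 0% = median positive control drug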
MMP-13 inhibitor: MMP13 (human) collagenase inhibition; P45452; MMP-13 fTHP FRET cleavage, Mca fluorescence; inhibition, % at 4 µM; actives 0.07% (n = 65,000);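 active = inhibition above the mean of compound-free control plate wells plus 3 SD, cut at about 14% in these data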;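 also: 0% = DMSO wells and 100% = wells with reference MMP-13 inhibitor after basal subtraction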
ROCK2 blocker: inhibitors of human Rho kinase 2. actives 0.35% (n = 60,000). inhibition, % at 6 µM. O75116. purified ROCK2, Kinase-Glo ATP depletion luminescence;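 active = inhibition above the screen-wide mean inhibition plus 3 SD, cut at about 18% in these data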;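 also: plate controls were DMSO wells for no effect and Y-27632 control wells after no-enzyme background subtraction for full effect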
Target sequence (O75116 whole entry, looked up): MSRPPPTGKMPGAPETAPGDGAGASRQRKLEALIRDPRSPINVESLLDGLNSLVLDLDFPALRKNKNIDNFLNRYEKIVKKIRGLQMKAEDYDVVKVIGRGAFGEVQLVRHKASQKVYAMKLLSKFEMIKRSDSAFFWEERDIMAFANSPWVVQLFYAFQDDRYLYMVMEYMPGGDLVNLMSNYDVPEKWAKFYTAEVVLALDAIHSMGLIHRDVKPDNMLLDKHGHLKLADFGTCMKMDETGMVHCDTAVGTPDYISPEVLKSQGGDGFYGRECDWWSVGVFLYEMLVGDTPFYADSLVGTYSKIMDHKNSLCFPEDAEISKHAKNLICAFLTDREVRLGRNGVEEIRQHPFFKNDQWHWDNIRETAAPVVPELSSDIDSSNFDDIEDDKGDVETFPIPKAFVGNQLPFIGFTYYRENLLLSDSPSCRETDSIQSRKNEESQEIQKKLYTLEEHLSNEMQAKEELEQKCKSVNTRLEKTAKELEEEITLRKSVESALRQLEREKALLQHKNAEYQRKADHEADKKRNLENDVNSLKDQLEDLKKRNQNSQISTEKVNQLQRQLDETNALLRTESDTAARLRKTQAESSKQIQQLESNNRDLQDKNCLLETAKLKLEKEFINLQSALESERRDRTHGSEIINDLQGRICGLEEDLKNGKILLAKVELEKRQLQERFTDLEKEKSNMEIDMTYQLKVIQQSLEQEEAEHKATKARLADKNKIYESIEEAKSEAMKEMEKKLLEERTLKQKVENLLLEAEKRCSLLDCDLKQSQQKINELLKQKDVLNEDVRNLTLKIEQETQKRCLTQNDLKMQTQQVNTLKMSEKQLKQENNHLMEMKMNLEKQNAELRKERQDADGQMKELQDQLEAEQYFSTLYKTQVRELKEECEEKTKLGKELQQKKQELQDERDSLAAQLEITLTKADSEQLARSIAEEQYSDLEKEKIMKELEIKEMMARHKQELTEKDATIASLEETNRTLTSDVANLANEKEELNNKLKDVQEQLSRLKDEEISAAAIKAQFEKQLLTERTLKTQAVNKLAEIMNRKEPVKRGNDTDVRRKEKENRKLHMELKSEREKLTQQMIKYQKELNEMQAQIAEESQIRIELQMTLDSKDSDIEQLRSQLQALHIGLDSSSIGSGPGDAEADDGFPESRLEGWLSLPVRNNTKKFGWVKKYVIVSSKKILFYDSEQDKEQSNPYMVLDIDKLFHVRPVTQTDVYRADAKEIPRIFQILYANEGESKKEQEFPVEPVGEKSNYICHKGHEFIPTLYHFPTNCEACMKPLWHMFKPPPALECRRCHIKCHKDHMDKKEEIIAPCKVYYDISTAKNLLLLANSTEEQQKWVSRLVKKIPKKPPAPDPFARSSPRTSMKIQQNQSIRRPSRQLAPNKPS
Htt clearance: compounds clearing mutant huntingtin protein. inhibition, % at 1.5 µM. HeLa Exon1htt(103Q)mCFP, aggregate imaging; zero = plate's median compound well. actives 0.42% (n = 47,000);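 active = inhibition of aggregate fluorescence above about 70%, also judged a hit by eye on the cell image, limit read from the data, passing the limit was not always enough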;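 also: cells exposed to compound for three days before fixation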
PKA kinase inh: blocks human protein kinase A activity; P17612; PKA Kemptide phosphorylation, Kinase-Glo ATP luminescence; inhibition, % at 6 µM; actives 0.1% (n = 65,000); AID 524;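 active = inhibition above the screen-wide mean inhibition plus 3 SD, cut at about 21% in these data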
* = called active by the depositor; i = inactive; . = not tested or not shown. In the library only some 0.97% were active in any assay of this set; here they are far more common.

SMILES	Hsp90 inh	SKBR3 24h inh	MMP-13 inhibitor	ROCK2 blocker	Htt clearance	PKA kinase inh
Cc1c(F)cccc1NC(=O)CSCC(=O)Nc1ccccc1	.	.	.	.	i	.
CC(=O)Oc1cc(OC(C)=O)c2c(C)cc(=O)oc2c1	3.1	.	-416.7	8.4	2.7	6.8
O=C(COc1ccc(F)cc1)NCC1CCCO1 (stereo unspecified)	-2.7	104.3	-0.1	.	70.6*	8.5
CC(=O)Oc1cc2c(C(=O)NCCCN3CCOCC3)c(C)oc2c2ccccc12	93.8*	87.7	-1.2	-5.1	.	-8.4
c1cncc(-c2nnc(-c3cccnc3)nn2)c1	-2.1	35.3*	0.2	2.2	-53.3	7.4
Cc1ccc(C(=O)CN(C(=O)c2ccc(Cl)c(Cl)c2)N2C(=O)C3C4C=CC(C4)C3C2=O)cc1 (stereo unspecified)	.	.	.	.	-29.3	.
CCOC(=O)c1ccccc1NC(=O)Cn1cnc2c(cnn2-c2ccc(OC)cc2)c1=O	-3.4	82.1	-1.3	6.8	85.6*	9.9
CCOc1ccc(-c2noc(-c3ccncc3)n2)cc1OCC	-4.7	108.7	5.1	5.3	.	11.2
COc1ccc(OC)c(NC(=O)CN(c2ccc(OC)c(Cl)c2)S(C)(=O)=O)c1	-0.1	36.4*	2.7	-2.4	.	-5.6
Cc1nnc(SCC(=O)c2c(N)n(C)c(=O)n(C)c2=O)[nH]c1=O	-6.1	.	-0.9	2.5	.	8.2
COCCN1Cc2cccc(C(=O)Nc3cccnc3)c2C1=O	0.6	76.9	0.1	-1.9	-77.1	-1.5
CN(C)c1nc(N(C)C)nc(N(C)C)n1	1.8	94.0	6.7	5.7	.	0.2
COc1ccc(N2C(=O)C(CC(=O)O)S/C2=C\C(C)=O)cc1 (stereo unspecified)	.	31.3*	-1.3	.	.	4.2
Cc1noc(C(=O)Nc2ccc3c(c2)OCO3)c1Cl	60.3*	.	7.8	1.0	17.9	-7.8
Cc1cc2ccccc2c(=O)n1CC(=O)Nc1ccc2c(c1)OCO2	1.8	106.3	-6.9	12.9	.	22.5*
O=C(CSc1nc2c(cnn2-c2ccc(F)cc2)c(=O)[nH]1)N1CCCc2ccccc21	.	90.3	0.2	.	-47.4	5.1
CN(C(=O)c1ccc(C#N)cc1)c1nnc(-c2ccccn2)s1	.	.	.	.	80.0*	.
CCOC(=O)Cn1nnnc1CN(Cc1ccc(OC)cc1)Cc1cc2cc(C)ccc2[nH]c1=O	-1.2	39.4*	3.7	4.3	-25.6	9.5
COc1ccc(OCc2nn3c(-c4ccco4)nnc3s2)cc1	-1.9	87.5	5.4	6.2	13.8	9.3
Cc1cc(SCC(=O)c2ccccc2)nc(C)n1	-5.0	73.8	-2.6	-2.3	-3.1	-4.2
O=c1c(O)c(-c2ccc(O)c(O)c2)oc2cc(O)cc(O)c12	103.2*	.	.	.	.	.
COc1cc(NCCCN)c2ncccc2c1	-6.7	.	.	.	.	.
CCCc1sc(N/N=C/c2ccccn2)nc1-c1ccc(F)cc1	.	.	.	.	81.9*	.
O=C(OCc1cccs1)c1ccccc1NS(=O)(=O)c1ccc2c(c1)OCCO2	-0.1	78.7	-2.5	0.7	1.5	-4.5
CCOC(=O)C1CCCN(S(=O)(=O)c2cc(OCC(N)=O)c(C)cc2Cl)C1 (stereo unspecified)	-0.9	86.9	0.5	8.6	71.4*	5.5
SMILES	Hsp90 inh	SKBR3 24h inh	MMP-13 inhibitor	ROCK2 blocker	Htt clearance	PKA kinase inh
COC(=O)C1=C(C)N(c2cc(Cl)cc(Cl)c2)C(=O)C1	.	103.9	1.0	.	.	-1.8
NC(=O)C1CCN(Cc2nc3ccccc3c(=O)[nH]2)CC1	.	.	.	.	-222.2	.
CCOc1nc(OCC)nc(N2CCC(C)CC2)n1	-4.2	.	0.7	-1.2	.	-2.3
COc1ccc(-c2nnn(CC(=O)Nc3sc4c(c3C#N)CCCC4)n2)cc1	-5.0	101.1	3.4	9.8	.	1.7
O=C(Nn1c(=S)[nH]c2ccccc2c1=O)c1ccncc1	0.7	74.6	4.8	19.5*	14.2	6.7
COc1ccc(C2c3c(oc4c(C)cc(C)cc4c3=O)C(=O)N2Cc2cccnc2)cc1OC (stereo unspecified)	3.0	51.1	-7.8	3.1	.	0.9
CN(C)c1nc(SCC#N)nc(N(C)C)n1	-10.1	94.7	3.8	4.5	72.2*	13.8
COC(=O)c1ccc2c(c1)NC(=O)C(N1CCCC1)S2 (stereo unspecified)	-6.3	.	-2.2	.	-23.0	7.5
COc1cc(NC(=O)Cn2nnc(-c3ccncc3)n2)cc(OC)c1	-1.6	88.9	-17.1	4.3	6.4	0.3
COc1cc2c(cc1NC(=O)COC(=O)Cn1cnc3ccccc31)oc1ccccc12	-1.5	.	1.5	0.5	-33.5	23.7*
CCCc1cc(C(=O)Cc2ccc(F)cc2)c(O)cc1O	5.4	16.2*	-2.4	8.5	-42.0	4.6
Cc1ccc(-c2nnc(SCC(=O)Nc3ccc(S(=O)(=O)N4CCCCCC4)cc3)o2)cc1	0.7	75.5	3.8	-5.1	-18.9	-7.7
